# Measured values taken from PubChem BioAssay AID1159580 (chemical genetic matrix, 2015).
# The whole screen tested about 5,500 compounds, of which about 2,000 (36%) were called active. About 18% were inconclusive and are not listed. The list shows a part of the results. Values without a mark were called inactive. Rule as the data show it: active = normalized growth mostly below about 0.91 (no sharp cut-off); inconclusive = no clear call, values can overlap the other calls; inactive = mostly above about 0.92.
# Assay: chemical genetic growth profiling, strain panel (AID 1159580);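 also: tested at 20 µM; growth read once vehicle control cultures reached saturation at 30 °C; 1 = growth at the plate median or of vehicle wells; lower values mean less growth of the strain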
# Details: growth OD
smiles,measurement,setting,value
CCCCOc1ccc(OCCCN2CCOCC2)cc1,normalized growth,"S. cerevisiae deletion strains, locus YJR075W, strain HOC1, active compounds read low",0.806 (active)
same,normalized growth,"S. cerevisiae deletion strains, locus YKL009W, strain mrt4, active compounds read low",1
same,normalized growth,"S. cerevisiae deletion strains, locus YKL068W, active compounds read low",0.998
same,normalized growth,"S. cerevisiae deletion strains, locus YKL085W, strain MDH1 (second series), active compounds read low",0.997
same,normalized growth,"S. cerevisiae deletion strains, locus YKL085W, strain MDH1, active compounds read low",0.997
same,normalized growth,"S. cerevisiae deletion strains, locus YKL160W, strain elf1, active compounds read low",0.914
same,normalized growth,"S. cerevisiae deletion strains, locus YKL190W, strain CNB1, active compounds read low",0.871 (active)
same,normalized growth,"S. cerevisiae deletion strains, locus YKR001C, strain vps1, active compounds read low",0.572 (active)
same,normalized growth,"S. cerevisiae deletion strains, locus YKR026C, strain gcn3, active compounds read low",0.985
same,normalized growth,"S. cerevisiae deletion strains, locus YKR091W, strain srl3, active compounds read low",0.992
same,normalized growth,"S. cerevisiae deletion strains, locus YLL001W, strain dnm1, active compounds read low",0.944
same,normalized growth,"S. cerevisiae deletion strains, locus YLL026W, active compounds read low",0.98
same,normalized growth,"S. cerevisiae deletion strains, locus YLL041C, strain sdh2, active compounds read low",0.958
same,normalized growth,"S. cerevisiae deletion strains, locus YLR027C, strain aat2, active compounds read low",0.977
same,normalized growth,"S. cerevisiae deletion strains, locus YLR039C, strain RIC1, active compounds read low",1.22
same,normalized growth,"S. cerevisiae deletion strains, locus YLR058C, strain SHM2, active compounds read low",0.908
same,normalized growth,"S. cerevisiae deletion strains, locus YLR102C, strain apc9, active compounds read low",0.989
same,normalized growth,"S. cerevisiae deletion strains, locus YLR113W, strain HOG1, active compounds read low",1.03
same,normalized growth,"S. cerevisiae deletion strains, locus YLR221C, strain rsa3, active compounds read low",0.919
same,normalized growth,"S. cerevisiae deletion strains, locus YLR258W, strain gsy2, active compounds read low",0.946
same,normalized growth,"S. cerevisiae deletion strains, locus YLR262C, strain YPT6 (second series), active compounds read low",0.771 (active)
same,normalized growth,"S. cerevisiae deletion strains, locus YLR262C, strain YPT6, active compounds read low",1.16
same,normalized growth,"S. cerevisiae deletion strains, locus YLR268W, strain sec22, active compounds read low",0.873 (active)
same,normalized growth,"S. cerevisiae deletion strains, locus YLR320W, strain mms22, active compounds read low",0.609 (active)
same,normalized growth,"S. cerevisiae deletion strains, locus YLR330W, strain CHS5, active compounds read low",0.969
same,normalized growth,"S. cerevisiae deletion strains, locus YLR342W, strain FKS1 (second series), active compounds read low",0.87
same,normalized growth,"S. cerevisiae deletion strains, locus YLR342W, strain FKS1, active compounds read low",0.985
same,normalized growth,"S. cerevisiae deletion strains, locus YLR357W, strain rsc2, active compounds read low",1.08
same,normalized growth,"S. cerevisiae deletion strains, locus YLR370C, strain arc18, active compounds read low",0.986
same,normalized growth,"S. cerevisiae deletion strains, locus YLR371W, strain rom2, active compounds read low",0.965
same,normalized growth,"S. cerevisiae deletion strains, locus YLR384C, strain iki3, active compounds read low",0.934
same,normalized growth,"S. cerevisiae deletion strains, locus YLR418C, strain cdc73, active compounds read low",0.736 (active)
same,normalized growth,"S. cerevisiae deletion strains, locus YML016C, strain PPZ1, active compounds read low",0.985
same,normalized growth,"S. cerevisiae deletion strains, locus YML032C, strain rad52, active compounds read low",0.848 (active)
same,normalized growth,"S. cerevisiae deletion strains, locus YML120C, strain ndi1, active compounds read low",1.01
same,normalized growth,"S. cerevisiae deletion strains, locus YML124C, strain tub3, active compounds read low",0.997
same,normalized growth,"S. cerevisiae deletion strains, locus YMR058W, strain fet3, active compounds read low",0.927
same,normalized growth,"S. cerevisiae deletion strains, locus YMR078C, strain ctf18, active compounds read low",0.975
same,normalized growth,"S. cerevisiae deletion strains, locus YMR125W, strain sto1, active compounds read low",0.973
same,normalized growth,"S. cerevisiae deletion strains, locus YMR129W, active compounds read low",1
same,normalized growth,"S. cerevisiae deletion strains, locus YMR205C, strain PFK2, active compounds read low",0.897
same,normalized growth,"S. cerevisiae deletion strains, locus YMR223W, strain ubp8, active compounds read low",0.88 (active)
same,normalized growth,"S. cerevisiae deletion strains, locus YMR231W, strain pep5, active compounds read low",0.967
same,normalized growth,"S. cerevisiae deletion strains, locus YMR263W, strain SAP30, active compounds read low",0.946
same,normalized growth,"S. cerevisiae deletion strains, locus YMR307W, strain GAS1, active compounds read low",1
same,normalized growth,"S. cerevisiae deletion strains, locus YNL067W, strain RPL9B, active compounds read low",0.829 (active)
same,normalized growth,"S. cerevisiae deletion strains, locus YNL071W, strain lat1, active compounds read low",0.663 (active)
same,normalized growth,"S. cerevisiae deletion strains, locus YNL128W, strain TEP1, active compounds read low",0.986
same,normalized growth,"S. cerevisiae deletion strains, locus YNL153C, strain GIM3, active compounds read low",0.903
same,normalized growth,"S. cerevisiae deletion strains, locus YNL183C, strain NPR1, active compounds read low",0.917
same,normalized growth,"S. cerevisiae deletion strains, locus YNL209W, strain ssb2, active compounds read low",0.965
same,normalized growth,"S. cerevisiae deletion strains, locus YNL233W, strain BNI4, active compounds read low",0.767 (active)
same,normalized growth,"S. cerevisiae deletion strains, locus YNL248C, strain rpa49, active compounds read low",0.769 (active)
same,normalized growth,"S. cerevisiae deletion strains, locus YNL250W, strain rad50, active compounds read low",0.963
same,normalized growth,"S. cerevisiae deletion strains, locus YNL271C, strain bni1, active compounds read low",0.966
same,normalized growth,"S. cerevisiae deletion strains, locus YNL298W, strain CLA4, active compounds read low",0.975
same,normalized growth,"S. cerevisiae deletion strains, locus YNL307C, strain MCK1, active compounds read low",0.649 (active)
same,normalized growth,"S. cerevisiae deletion strains, locus YNL322C, strain KRE1 (second series), active compounds read low",1.02
same,normalized growth,"S. cerevisiae deletion strains, locus YNL322C, strain KRE1, active compounds read low",0.977
same,normalized growth,"S. cerevisiae deletion strains, locus YNR049C, strain mso1, active compounds read low",0.978
same,normalized growth,"S. cerevisiae deletion strains, locus YNR052C, strain pop2, active compounds read low",0.83 (active)
same,normalized growth,"S. cerevisiae deletion strains, locus YOL006C, strain TOP1, active compounds read low",0.239 (active)
same,normalized growth,"S. cerevisiae deletion strains, locus YOL012C, strain htz1",1.06
same,normalized growth,"S. cerevisiae deletion strains, locus YOL147C, strain pex11, active compounds read low",0.962
same,normalized growth,"S. cerevisiae deletion strains, locus YOR001W, strain rrp6, active compounds read low",0.8 (active)
same,normalized growth,"S. cerevisiae deletion strains, locus YOR061W, strain CKA2, active compounds read low",0.987
same,normalized growth,"S. cerevisiae deletion strains, locus YOR069W, strain VPS5, active compounds read low",0.995
same,normalized growth,"S. cerevisiae deletion strains, locus YOR070C, strain gyp1, active compounds read low",0.632 (active)
same,normalized growth,"S. cerevisiae deletion strains, locus YOR080W, strain dia2, active compounds read low",0.985
same,normalized growth,"S. cerevisiae deletion strains, locus YOR083W, strain WHI5, active compounds read low",0.931
same,normalized growth,"S. cerevisiae deletion strains, locus YOR106W, strain vam3, active compounds read low",0.875
same,normalized growth,"S. cerevisiae deletion strains, locus YOR136W, strain idh2, active compounds read low",0.962
same,normalized growth,"S. cerevisiae deletion strains, locus YOR144C, strain elg1, active compounds read low",0.994
same,normalized growth,"S. cerevisiae deletion strains, locus YOR184W, strain ser1, active compounds read low",0.742 (active)
same,normalized growth,"S. cerevisiae deletion strains, locus YOR231W, strain MKK1, active compounds read low",0.984
same,normalized growth,"S. cerevisiae deletion strains, locus YOR265W, strain rbl2, active compounds read low",0.967
same,normalized growth,"S. cerevisiae deletion strains, locus YOR270C, strain vph1, active compounds read low",0.41 (active)
same,normalized growth,"S. cerevisiae deletion strains, locus YOR290C, strain snf2, active compounds read low",0.917
same,normalized growth,"S. cerevisiae deletion strains, locus YOR316C, strain cot1, active compounds read low",0.99
same,normalized growth,"S. cerevisiae deletion strains, locus YPL051W, strain arl3, active compounds read low",0.873 (active)
same,normalized growth,"S. cerevisiae deletion strains, locus YPL055C, strain LGE1, active compounds read low",0.857
same,normalized growth,"S. cerevisiae deletion strains, locus YPL078C, strain atp4, active compounds read low",0.941
same,normalized growth,"S. cerevisiae deletion strains, locus YPL106C, strain sse1, active compounds read low",1.09
same,normalized growth,"S. cerevisiae deletion strains, locus YPL240C, strain hsp82, active compounds read low",0.982
same,normalized growth,"S. cerevisiae deletion strains, locus YPL241C, strain CIN2, active compounds read low",0.992
same,normalized growth,"S. cerevisiae deletion strains, locus YPL256C, strain CLN2, active compounds read low",1.02
same,normalized growth,"S. cerevisiae deletion strains, locus YPR119W, strain clb2, active compounds read low",1.01
same,normalized growth,"S. cerevisiae deletion strains, locus YPR141C, strain kar3, active compounds read low",0.984
same,normalized growth,"S. cerevisiae deletion strains, locus YPR163C, strain tif3, active compounds read low",0.765 (active)
same,normalized growth,"S. cerevisiae deletion strains, locus YPR167C, strain met16, active compounds read low",0.977
same,normalized growth,"S. cerevisiae deletion strains, strain wtn01, active compounds read low",0.856 (active)
same,normalized growth,"S. cerevisiae strains, strain wild type, active compounds read low",0.895 (active)
